Test results reported in PubChem BioAssay (Tox21).
Results filed as inconclusive are left out. A call without a number means that no potency is given here. Unmarked numbers belong to inactive results. Calls of active or inactive are those of the source. Unless noted, calls come from the whole dose curve; as a rule, active = well fitted curve in the direction sought with a large enough effect in the repeat runs; inconclusive = weak or mixed curves; inactive = no such curve, though single readings can be large; an effect the other way counts as inactive or inconclusive.

Legend:
[1] = molecular target: Aryl hydrocarbon receptor (Homo sapiens) (UniProt P35869); experiment: qHTS assay to identify small molecule that activate the aryl hydrocarbon receptor (AhR) signaling pathway (AID 743085); note: nearly all actives have a fitted effect of over 15% in size; note: potency is the fitted concentration of half-maximal effect;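 for activation: HG2L7.5c1 human HepG2 liver cells with stably integrated DRE-driven firefly reporter; series mostly up to about 70 µM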
Summary of the method: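 AhR agonist activity is inferred from enhanced light output of a DRE-controlled firefly luciferase reporter in HepG2 cells, measured with ONE-Glo following 24 h treatment at 37C.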

[2] = molecular target: Peroxisome proliferator-activated receptor gamma (Homo sapiens) (UniProt P37231); experiment: qHTS assay to identify small molecule agonists of the peroxisome proliferator-activated receptor gamma (PPARg) signaling pathway (AID 743094; active = well fitted activation curve with a large enough effect in the signal ratio in the repeat runs, not every such curve was filed as active; the % refers to the signal ratio)
Summary of the method: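 Cell-based bla reporter, HEK293H background, PPARg-driven UAS. Pre-incubation 5 h, 37C, 5% CO2. Compound 17 h, 37C. Substrate 1 h RT; fluorescence.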

[3] = molecular target: Peroxisome proliferator-activated receptor gamma (Homo sapiens) (UniProt P37231); experiment: qHTS assay to identify small molecule antagonists of the peroxisome proliferator-activated receptor gamma (PPARg) signaling pathway (AID 743191; calls by dose curve; note: series mostly up to about 63 µM; nearly all actives have a fitted effect of over 30% in size)
Summary of the method: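 GeneBLAzer PPARg UAS-bla HEK293H cells, 5 h post-plating, exposed to compounds 17 h at 37C. LiveBLAzer B/G FRET substrate added for 1 h at room temperature; beta-lactamase reporter read by fluorescence intensity.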

[4] = qHTS assay to identify small molecule antagonists of the peroxisome proliferator-activated receptor gamma (PPARg) signaling pathway - cell viability counter screen (AID 743194); note: nearly all actives have a fitted effect of over 55% in size; note: potency is the fitted concentration of half-maximal effect
Summary of the method: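 Cytotoxicity counter screen in PPARg-bla HEK293H cells, same wells as reporter assay. Compounds plus 50 nM rosiglitazone (final) for 17 h at 37 C, then viability read by CellTiter-Glo luminescence.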

[5] = qHTS assay for small molecule agonists of the antioxidant response element (ARE) signaling pathway - cell viability counter screen (AID 743203; calls by dose curve; note: nearly all actives have a fitted effect of over 55% in size; note: potency is the fitted concentration of half-maximal effect)
Summary of the method: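 Measured in the same wells as the beta-lactamase ARE reporter, this read-out is CellTiter-Glo luminescence from HepG2 ARE-bla cells given compounds for 16 hrs.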

[6] = qHTS assay for small molecule activators of the heat shock response signaling pathway - cell viability counter screen (AID 743209); note: nearly all actives have a fitted effect of over 50% in size; note: potency is the fitted concentration of half-maximal effect
Summary of the method: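 Same-well multiplex: after 2.5 h room-temperature incubation with LiveBLAzer B/G substrate and fluorescence reading, CellTiter-Glo reagent was added to HSE-bla HeLa cells that had received compound for 5 h at 37 C; luminescence read after 30 min.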

[7] = qHTS assay for small molecule activators of the heat shock response signaling pathway (AID 743210; active = well fitted activation curve with a large enough effect in the signal ratio in the repeat runs, with a control signal flat, not every such curve was filed as active; the % refers to the signal ratio;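 note: HeLa cells with beta-lactamase reporter driven by heat shock elements; series mostly up to about 63 µM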)
Summary of the method: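 Beta-lactamase reporter read-out: FRET substrate fluorescence after 2.5 h at RT, following 5 h compound treatment at 37 C of HeLa cells carrying HSE-driven bla reporter; quantitative HTS format.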

[8] = qHTS assay to identify small molecule agonists of the peroxisome proliferator-activated receptor delta (PPARd) signaling pathway - cell viability counter screen (AID 743211); note: nearly all actives have a fitted effect of over 55% in size; note: potency is the fitted concentration of half-maximal effect
Summary of the method: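 qHTS cell viability: PPARd-bla HEK293H; 17 h cpd, 37C; CellTiter-Glo, luminescence at 30 min RT.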

[9] = qHTS assay for small molecule agonists of the antioxidant response element (ARE) signaling pathway (AID 743202; active = well fitted activation curve with a large enough effect in the signal ratio in the repeat runs, not every such curve was filed as active; the % refers to the signal ratio; note: potency is the fitted concentration of half-maximal effect)
Summary of the method: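 HepG2 ARE-bla reporter line, 2,000 cells/well; 5 h preincubation 37 C/5% CO2; compound (DMSO) 16 h 37 C; B/G FRET substrate 2 h RT; fluorescence intensity.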

[10] = qHTS assay to identify small molecule that activate the aryl hydrocarbon receptor (AhR) signaling pathway - cell viability counter screen (AID 743086);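 note: HepG2 liver cells carrying the AhR DRE luciferase reporter; series mostly up to about 70 µM; nearly all actives have a fitted effect of over 45% in size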
Summary of the method: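 HepG2-AhR-luc (HG2L7.5c1) cells, 4000/well, treated 24 h at 37 C with compound; viability measured as CellTiter-Fluor fluorescence after 30 min in the same wells as the luciferase read.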

Chain of Aryl hydrocarbon receptor (Homo sapiens) (P35869 whole entry, looked up): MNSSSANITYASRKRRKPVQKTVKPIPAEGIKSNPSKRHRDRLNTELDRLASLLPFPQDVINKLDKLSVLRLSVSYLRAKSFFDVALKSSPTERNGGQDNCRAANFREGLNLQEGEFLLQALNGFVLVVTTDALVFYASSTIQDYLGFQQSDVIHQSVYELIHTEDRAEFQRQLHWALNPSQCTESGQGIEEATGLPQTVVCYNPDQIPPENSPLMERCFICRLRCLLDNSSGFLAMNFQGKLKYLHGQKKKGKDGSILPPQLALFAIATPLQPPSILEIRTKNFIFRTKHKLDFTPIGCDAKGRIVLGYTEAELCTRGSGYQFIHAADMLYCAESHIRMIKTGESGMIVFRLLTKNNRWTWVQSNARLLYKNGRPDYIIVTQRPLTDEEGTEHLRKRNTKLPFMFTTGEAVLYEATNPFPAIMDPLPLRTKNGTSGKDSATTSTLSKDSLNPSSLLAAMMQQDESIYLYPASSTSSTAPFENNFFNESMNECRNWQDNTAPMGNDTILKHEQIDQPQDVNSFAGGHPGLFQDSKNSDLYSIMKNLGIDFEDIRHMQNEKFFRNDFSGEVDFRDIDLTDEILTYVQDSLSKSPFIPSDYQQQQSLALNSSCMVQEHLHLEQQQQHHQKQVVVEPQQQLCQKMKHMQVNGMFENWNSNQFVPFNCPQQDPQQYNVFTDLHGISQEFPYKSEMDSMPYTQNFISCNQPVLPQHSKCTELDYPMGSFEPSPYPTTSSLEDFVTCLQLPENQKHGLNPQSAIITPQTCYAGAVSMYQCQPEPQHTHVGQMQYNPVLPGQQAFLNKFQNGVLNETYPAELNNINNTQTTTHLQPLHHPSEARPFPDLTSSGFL
Chain of Peroxisome proliferator-activated receptor gamma (Homo sapiens) (P37231 whole entry, looked up): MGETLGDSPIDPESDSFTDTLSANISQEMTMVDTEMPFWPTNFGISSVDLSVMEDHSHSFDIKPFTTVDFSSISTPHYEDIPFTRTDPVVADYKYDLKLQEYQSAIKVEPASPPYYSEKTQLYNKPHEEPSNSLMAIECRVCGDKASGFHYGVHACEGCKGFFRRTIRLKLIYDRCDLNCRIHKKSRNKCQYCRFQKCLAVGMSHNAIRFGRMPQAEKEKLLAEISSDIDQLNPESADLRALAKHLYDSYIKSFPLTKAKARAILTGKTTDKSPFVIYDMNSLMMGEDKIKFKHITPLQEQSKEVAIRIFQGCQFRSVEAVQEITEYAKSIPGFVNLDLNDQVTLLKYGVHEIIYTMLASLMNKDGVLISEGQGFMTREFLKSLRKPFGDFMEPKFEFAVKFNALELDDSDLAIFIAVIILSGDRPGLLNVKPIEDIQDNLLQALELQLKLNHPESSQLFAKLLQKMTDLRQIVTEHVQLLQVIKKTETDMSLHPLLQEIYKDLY

## CCCCCCCCCCCCCCCCCC(=O)OCC(CC)CCCC (configuration not stated)
[1]
  Potency: inactive
[2]
  outcome: inactive
[3]
  Potency: inactive
[4]
  Potency: inactive
[5]
  Potency: inactive
[6]
  Potency: inactive
[7]
  Potency: inactive
[8]
  Potency: inactive

## COc1cc(C(C)=O)ccc1OCCCN1CCC(c2noc3cc(F)ccc23)CC1
[1]
  Potency: inactive
[4]
  Potency: inactive
[5]
  Potency: inactive
[6]
  Potency: inactive
[7]
  Potency: inactive
[8]
  Potency: inactive

## COc1cc(NCc2ccc3nc(N)nc(N)c3c2C)cc(OC)c1OC
[1]
  Potency: 29.8 µM (active)
[5]
  Potency: 0.0376 µM (active)
[6]
  Potency: inactive
[7]
  Potency: inactive

## CC(C)COC(=O)c1ccc(O)cc1
[1]
  Potency: inactive
[2]
  outcome: inactive
[3]
  Potency: inactive
[4]
  Potency: inactive
[5]
  Potency: inactive
[6]
  Potency: inactive
[7]
  Potency: inactive
[8]
  Potency: inactive

## ClC1=C(Cl)C1(Cl)Cl
[1]
  Potency: inactive
[2]
  outcome: inactive
[4]
  Potency: inactive
[5]
  Potency: inactive
[6]
  Potency: inactive
[7]
  Potency: inactive
[8]
  Potency: inactive

## CCCCCCCCCCCCCCCC(=O)OCC
[1]
  Potency: inactive
[2]
  outcome: inactive
[3]
  Potency: inactive
[4]
  Potency: inactive
[5]
  Potency: inactive
[6]
  Potency: inactive
[7]
  Potency: inactive
[8]
  Potency: inactive

## Nc1ccc(N=Nc2ccc(N)cc2)cc1
[1]
  Potency: inactive
[2]
  outcome: inactive
[9]
  Potency: 2.43 µM (active)
[5]
  Potency: inactive
[6]
  Potency: inactive
[7]
  Potency: inactive
[8]
  Potency: inactive

## CO[C@@H]1[C@@H](OC)[C@H](C)[C@@](O)(CC(=O)O)O[C@H]1[C@H](C)[C@H]1O[C@@]2(CC[C@@](C)([C@H]3CC[C@@](C)([C@@H]4O[C@@H]([C@H]5O[C@](C)(O)[C@H](C)C[C@@H]5C)C[C@@H]4OC4C[C@H](OC)[C@@H](OC)[C@H](C)O4)O3)O2)C[C@H](O)[C@H]1C (some centres not stated)
[1]
  Potency: inactive
[2]
  outcome: inactive
[4]
  Potency: 8.41 µM (active)
[6]
  Potency: 11.9 µM (active)
[7]
  Potency: inactive

## CCC(Cl)CC(Cl)C(Cl)C(Cl)C(Cl)C(C)Cl (configuration not stated)
[10]
  Potency: inactive
[2]
  outcome: inactive
[3]
  ratio activity, negative = inhibition: -28.9% [at 13.2 µM]
[4]
  activity change, negative = cytotoxicity: -22.8% [at 13.2 µM]
[9]
  activation: 7.21% [at 18.1 µM]
[5]
  viability change, negative = cytotoxic: -17% [at 18.1 µM]
[6]
  activity change, negative = cytotoxicity: 2.25% [at 13.2 µM]
[8]
  activity change, negative = cytotoxicity: -18.5% [at 13.2 µM]

## CN1CCCN(C(c2ccccc2)c2ccc(Cl)cc2)CC1 (configuration not stated)
[1]
  Potency: inactive
[6]
  Potency: inactive
[7]
  Potency: inactive
[8]
  Potency: 21.1 µM (active)

## CN(C)CC/C=C1\c2ccccc2Sc2ccc(Cl)cc21
[1]
  Potency: inactive
[2]
  outcome: inactive
[6]
  Potency: inactive
[7]
  Potency: inactive
[8]
  Potency: 29.8 µM (active)

## CC[C@H]1OC(=O)[C@H](C)[C@@H](O[C@H]2C[C@@](C)(OC)[C@@H](O)[C@H](C)O2)[C@H](C)[C@@H](O[C@@H]2O[C@H](C)C[C@H](N(C)C)[C@H]2O)[C@](C)(O)C[C@@H](C)C(=O)[C@H](C)[C@@H](O)[C@]1(C)O
[1]
  Potency: inactive
[2]
  outcome: inactive
[4]
  Potency: inactive
[9]
  Potency: inactive
[7]
  Potency: inactive
[8]
  Potency: inactive

## O=S(=O)(O)CO
[10]
  Potency: inactive
[2]
  outcome: inactive
[3]
  Potency: inactive
[4]
  Potency: inactive
[9]
  Potency: inactive
[5]
  Potency: inactive
[7]
  Potency: inactive
[8]
  Potency: inactive

## CC(=O)C(C)=O
[1]
  Potency: inactive
[2]
  outcome: inactive
[4]
  Potency: inactive
[9]
  Potency: inactive
[5]
  Potency: inactive
[6]
  Potency: inactive
[7]
  Potency: inactive
[8]
  Potency: inactive

## O=C1[C@@H]2[C@H]3CC[C@H](C3)[C@@H]2C(=O)N1CCCCN1CCN(c2ncccn2)CC1
[1]
  Potency: inactive
[2]
  outcome: inactive
[3]
  Potency: inactive
[4]
  Potency: inactive
[5]
  Potency: inactive
[6]
  Potency: inactive
[7]
  Potency: inactive
[8]
  Potency: inactive

## Cc1ccc(NC(=O)N(C)C)cc1NC(=O)N(C)C
[10]
  Potency: inactive
[2]
  outcome: inactive
[3]
  Potency: inactive
[4]
  Potency: inactive
[9]
  Potency: inactive
[5]
  Potency: inactive
[6]
  Potency: inactive
[7]
  Potency: inactive

## c1ccc2sc(SSc3nc4ccccc4s3)nc2c1
[1]
  Potency: inactive
[2]
  outcome: inactive
[4]
  Potency: inactive
[9]
  Potency: 13 µM (active)
[5]
  Potency: inactive
[6]
  Potency: inactive

## CC(=O)C(=O)CC(C)C
[1]
  Potency: inactive
[2]
  outcome: inactive
[4]
  Potency: inactive
[9]
  Potency: inactive
[5]
  Potency: inactive
[6]
  Potency: inactive

## OCC(CO)n1cnc(-c2ccc(F)cc2)c1-c1ccnc(Oc2ccccc2)n1
[1]
  Potency: inactive
[2]
  outcome: inactive
[3]
  Potency: inactive
[4]
  Potency: inactive
[5]
  Potency: inactive
[6]
  Potency: inactive
[7]
  Potency: inactive
[8]
  Potency: inactive

## CCCCCCCC/C=C\CCCCCCCC(=O)OCCO
[1]
  Potency: inactive
[2]
  outcome: inactive
[3]
  Potency: inactive
[4]
  Potency: inactive
[5]
  Potency: inactive
[8]
  Potency: inactive

## CC(C)(C)S
[1]
  Potency: inactive
[2]
  outcome: inactive
[4]
  Potency: inactive
[9]
  Potency: inactive
[5]
  Potency: inactive
[8]
  Potency: inactive

## Nc1cccc2c(N)cccc12
[1]
  Potency: 19.3 µM (active)
[2]
  outcome: inactive
[6]
  Potency: inactive
[8]
  Potency: inactive

## CC1CCCO1 (configuration not stated)
[1]
  Potency: inactive
[2]
  outcome: inactive
[4]
  Potency: inactive
[5]
  Potency: inactive
[6]
  Potency: inactive
[7]
  Potency: inactive
[8]
  Potency: inactive

## CCCCCCCCCCCCCC(=O)OCC(O)CO (configuration not stated)
[1]
  Potency: inactive
[4]
  Potency: inactive
[9]
  Potency: inactive
[6]
  Potency: inactive
[7]
  Potency: inactive

## Nc1ccc(S(=O)(=O)NCc2ccccc2)cc1
[10]
  Potency: inactive
[2]
  outcome: inactive
[3]
  Potency: inactive
[4]
  Potency: inactive
[9]
  Potency: inactive
[5]
  Potency: inactive
[6]
  Potency: inactive
[7]
  Potency: inactive
[8]
  Potency: inactive

## Cc1ccc2nc(N)[nH]c(=O)c2c1Sc1ccncc1
[1]
  Potency: 13.3 µM (active)
[4]
  Potency: inactive
[5]
  Potency: inactive
[7]
  Potency: inactive
[8]
  Potency: inactive

## COC1CCC=CO1 (configuration not stated)
[1]
  Potency: inactive
[2]
  outcome: inactive
[4]
  Potency: inactive
[9]
  Potency: inactive
[5]
  Potency: inactive
[6]
  Potency: inactive
[7]
  Potency: inactive
[8]
  Potency: inactive

## COc1ccc(-c2cc(=S)ss2)cc1
[1]
  Potency: 29.8 µM (active)
[3]
  Potency: inactive
[4]
  Potency: inactive
[9]
  Potency: 13.3 µM (active)
[5]
  Potency: inactive
[6]
  Potency: inactive
[8]
  Potency: inactive

## O=C1c2ccccc2C(=O)c2c(O)ccc(O)c21
[1]
  Potency: 7.7 µM (active)
[3]
  Potency: inactive
[9]
  Potency: 2.73 µM (active)
[7]
  Potency: inactive
[8]
  Potency: inactive

## CC(C)(O)c1coc(S(=O)(=O)NC(=O)Nc2c3c(cc4c2CCC4)CCC3)c1
[10]
  Potency: inactive
[2]
  outcome: inactive
[3]
  Potency: inactive
[4]
  Potency: inactive
[9]
  Potency: inactive
[5]
  Potency: inactive
[6]
  Potency: inactive
[7]
  Potency: inactive
[8]
  Potency: inactive

## c1ccc(CNc2ncnc3c2ncn3C2CCCCO2)cc1 (configuration not stated)
[1]
  Potency: 8.63 µM (active)
[2]
  outcome: inactive
[4]
  Potency: inactive
[5]
  Potency: inactive
[6]
  Potency: inactive
[7]
  Potency: inactive
[8]
  Potency: inactive

## COc1ccc(N)c([N+](=O)[O-])c1
[1]
  Potency: inactive
[2]
  outcome: inactive
[4]
  Potency: inactive
[9]
  Potency: inactive
[5]
  Potency: inactive
[6]
  Potency: inactive
[7]
  Potency: inactive

## CC/C=C\C/C=C\C/C=C\CCCCCCCC(=O)OCC
[1]
  Potency: inactive
[4]
  Potency: inactive
[5]
  Potency: inactive
[6]
  Potency: inactive
[8]
  Potency: inactive

## CC(O)Cn1cnc2c1c(=O)n(C)c(=O)n2C (configuration not stated)
[1]
  Potency: inactive
[2]
  outcome: inactive
[4]
  Potency: inactive
[9]
  Potency: inactive
[5]
  Potency: inactive
[6]
  Potency: inactive
[7]
  Potency: inactive
[8]
  Potency: inactive

## Cc1cc([N+](=O)[O-])ccc1N
[2]
  outcome: inactive
[4]
  Potency: inactive
[9]
  Potency: inactive
[5]
  Potency: inactive
[6]
  Potency: inactive
[8]
  Potency: inactive
